Results on 38 molecules are retold here after PubChem BioAssay (Tox21).

Molecules are shown by their SMILES. “And” between values parts separate entries of the source, which are not always exact repeats. Equal values may be shown once. Records with an inconclusive call do not appear. A number with no mark means an inactive call. The source made the active and inactive calls. The call rests on the fitted dose curve; in most records, active means well fitted curve in the direction sought with a large enough effect in the repeat runs; inconclusive means weak or mixed curves; inactive means no such curve, though single readings can be large; an effect the other way counts as inactive or inconclusive.
On the % scale 0 is the no-effect control and ±100 the full control effect; potency means the concentration at half of the fitted maximal effect.

One experiment is described as follows: qHTS assay to identify small molecule agonists of the RXR signaling pathway - cell viability counter screen (AID 1159529). Further: nearly all actives have a fitted effect of over 50% in size.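 On activity change, negative = cytotoxicity: HEK 293T cells carrying an RXR-alpha UAS beta-lactamase reporter.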 Conditions: RXR-alpha-bla HEK293T viability, CellTiter-Glo, 16 h; series mostly up to 76.8 µM; activity change, negative = cytotoxicity: at the top concentration. A digest of the protocol: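 Steps: seed RXR-alpha-UAS-bla HEK 293T cells in assay medium containing 2% charcoal-stripped FBS; incubate 5 hr; add compounds in DMSO; incubate 16 hr at 37 C; after the bla read, add CellTiter-Glo and read luminescence at 30 min.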
A general note: qHTS replaces the single test concentration by a dilution series.
In the case of `O=C(c1ccc(O)c(O)c1)c1ccc(O)cc1O`, the “activity change, negative = cytotoxicity” value is 27%.
For the molecule `CCOC(=O)NNc1ccc(N(CC)CC(C)O)nn1` (stereo unspecified), the “activity change, negative = cytotoxicity” value was -0.344% [at 35.3 µM].
Consider `CCC(=O)C(=O)CC`, for which the “activity change, negative = cytotoxicity” value was -1.86%.
As to `COc1ccc(-c2coc3cc(O)ccc3c2=O)cc1`, the “activity change, negative = cytotoxicity” value was 8.64%.
The same measure, in the same setting: the result for `CCCCCCCCCCCCOC(=O)c1ccc(O)cc1` reads -1.63%.
Still for that read-out and setting: the result for `O=C(O)c1cc(-c2ccc(F)cc2F)ccc1O` reads -11.4% [at 35.3 µM].
Take `C#CC1(O)CC[C@H]2[C@@H]3CCC4=CCCC[C@@H]4[C@H]3CC[C@@]21C` (stereo partly specified): the Potency was 24.5 µM (active) and 21.3 µM (active).
As for `CC1(C)[C@@H](O)CC[C@]2(C)[C@H]3C(=O)C=C4[C@@H]5C[C@@](C)(C(=O)O)CC[C@]5(C)CC[C@@]4(C)[C@]3(C)CC[C@@H]12`, the “activity change, negative = cytotoxicity” value is 1.04%.
Regarding `OC12N=C(c3ccccc3)SC1Cc1cc(Cl)ccc12` (stereo unspecified), the Potency was 54.9 µM (active).
Turning to `Cc1cc(-c2ccc(N=Nc3cc(S(=O)(=O)O)c4ccccc4c3N)c(C)c2)ccc1N=Nc1cc(S(=O)(=O)O)c2ccccc2c1N`, the “activity change, negative = cytotoxicity” value is 2.15%.
The same measure, in the same setting: the result for `Nc1nc2c(ncn2COCCO)c(=O)[nH]1` reads 0.896% [at 35.3 µM].
Consider `CCCCCC(C)OC(=O)COc1ccc(Cl)c2cccnc12` (stereo unspecified), for which the Potency was 11 µM (active).
For `CCO[Si](OCC)(OCC)OCC`, the “activity change, negative = cytotoxicity” value is 9.61%.
Take `CN(C)Cc1ccccc1O`: the “activity change, negative = cytotoxicity” value is -5.12%.
`CC(C)=CCC1=C(O)c2ccccc2C(=O)C1=O`: the “activity change, negative = cytotoxicity” value was -24.6%.
For the molecule `C=Cc1cccc(C)c1`, the Potency entry was “inactive”.
Consider `CCc1ccc(Br)cc1`, for which the “activity change, negative = cytotoxicity” value was -5.39%.
Turning to `OC/C=C/CO`, the “activity change, negative = cytotoxicity” value is 4.02%.
On the same count and under the same terms, the result for `C#C[C@]1(O)CC[C@H]2[C@@H]3[C@H](C)CC4=C(CCC(=O)C4)[C@H]3CC[C@@]21C` reads -14.6% [at 35.3 µM].
On to `O=S(=O)(O)c1ccccc1/C=C/c1ccc(-c2ccc(/C=C/c3ccccc3S(=O)(=O)O)cc2)cc1`, for which the “activity change, negative = cytotoxicity” value was 14.5%.
As for `CCc1cccc(CC)c1NC(=O)CN(CC(=O)O)CC(=O)O`, the “activity change, negative = cytotoxicity” value is 0.0638% [at 35.3 µM].
Turning to `CC(C)CCCCCOC(=O)CCS`, the “activity change, negative = cytotoxicity” value was 13.3%.
Still for that read-out and setting: to `c1cnccn1` belongs 1.51%; to `CC(CCc1ccccc1)NCC(O)c1ccc(O)c(C(N)=O)c1` (stereo unspecified), -25.2%; to `Cc1ccc(C(=O)O)cc1`, -0.829%.
Still for that read-out and setting: the result for `S=C([S-])NCCNC(=S)[S-].S=C([S-])NCCNC(=S)[S-].[Mn+2].[Zn+2]` reads -7.8% [at 35.3 µM]; that for `CCn1c2ccccc2c2cc([N+](=O)[O-])ccc21`, -15.6%; that for `CC(C(=O)O)c1ccc2c(c1)[nH]c1ccc(Cl)cc12` (stereo unspecified), 9.99% [at 35.3 µM].
Still for that read-out and setting: to `NC[C@H]1O[C@H](O[C@H]2[C@H](O[C@@H]3O[C@H](CO)[C@@H](O)[C@H]3O)C(O)[C@H](N)C[C@@H]2N)[C@H](N)[C@@H](O)[C@@H]1O` (stereo partly specified) belongs 3% [at 6.97 µM].
As for `O=C(Oc1ccccc1)Oc1ccccc1`, the “activity change, negative = cytotoxicity” value is -23.7%.
The same measure, in the same setting: the result for `CCCNCCC` reads 7.15%; that for `CN1CCN2c3ccccc3Cc3ccccc3C2C1` (stereo unspecified), -14.1% [at 35.3 µM].
`O=C1CCc2ccc(OCCCCN3CCN(c4cccc(Cl)c4Cl)CC3)cc2N1`: the Potency was 23.9 µM (active).
Consider `O=C1OC2(c3ccc(O)cc3Oc3cc(O)ccc32)c2ccc(N=C=S)cc21`, for which the “activity change, negative = cytotoxicity” value is -0.348%.
Consider `c1ccc(C(O[C@@H]2CCCN(CCc3ccc4c(c3)OCO4)C2)c2ccccc2)cc1`, for which the “activity change, negative = cytotoxicity” value was -8.36%.
For the molecule `ClCCl`, the “activity change, negative = cytotoxicity” value was 4.52%.
Still for that read-out and setting: to `Cc1cc(C)c(/C=C2\C(=O)Nc3ccccc32)[nH]1` belongs -15.6% [at 35.3 µM]; to `CCC(CC)C(C)CCOC(C)=O` (stereo unspecified), 11.8%.

The nature of another experiment: qHTS assay to identify small molecule antagonists of the retinoid acid receptor (RAR) signaling pathway - cell viability counter screen (AID 1159551). Further: nearly all actives have a fitted effect of over 35% in size. Particulars: C3RL4 cells viability, ATP luminescence (CellTiter-Glo), 6 h; series mostly up to 92.4 µM; activity change, negative = cytotoxicity: at the top concentration. In a few lines:
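In this counter screen, the RARE-luciferase line C3RL4 was exposed for 6 h at 37 C and 5% CO2 to compounds with retinol at 1 uM final. Cellular ATP, read by luminescence, served as the viability measure.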
Take `O=C(c1ccc(O)c(O)c1)c1ccc(O)cc1O`: the “activity change, negative = cytotoxicity” value is 7.63%.
As for `CCOC(=O)NNc1ccc(N(CC)CC(C)O)nn1` (stereo unspecified), the “activity change, negative = cytotoxicity” value was -0.0739% [at 42.5 µM].
With `CCC(=O)C(=O)CC`, the “activity change, negative = cytotoxicity” value is 2.44%.
Still for that read-out and setting: the result for `COc1ccc(-c2coc3cc(O)ccc3c2=O)cc1` reads 0.875%.
The same measure, in the same setting: to `CCCCCCCCCCCCOC(=O)c1ccc(O)cc1` belongs -2.07%.
Regarding `O=C(O)c1cc(-c2ccc(F)cc2F)ccc1O`, the “activity change, negative = cytotoxicity” value was -0.447% [at 42.5 µM].
On to `C#CC1(O)CC[C@H]2[C@@H]3CCC4=CCCC[C@@H]4[C@H]3CC[C@@]21C` (stereo partly specified), for which the Potency was 54.5 µM (active) and 26.6 µM (active).
Regarding `CC1(C)[C@@H](O)CC[C@]2(C)[C@H]3C(=O)C=C4[C@@H]5C[C@@](C)(C(=O)O)CC[C@]5(C)CC[C@@]4(C)[C@]3(C)CC[C@@H]12`, the “activity change, negative = cytotoxicity” value is -4.98%.
Still for that read-out and setting: to `OC12N=C(c3ccccc3)SC1Cc1cc(Cl)ccc12` (stereo unspecified) belongs -3.71%; to `Cc1cc(-c2ccc(N=Nc3cc(S(=O)(=O)O)c4ccccc4c3N)c(C)c2)ccc1N=Nc1cc(S(=O)(=O)O)c2ccccc2c1N`, 0.807%; to `Nc1nc2c(ncn2COCCO)c(=O)[nH]1`, 3.66% [at 42.5 µM].
On the same count and under the same terms, to `CCCCCC(C)OC(=O)COc1ccc(Cl)c2cccnc12` (stereo unspecified) belongs -8.18%.
The same measure, in the same setting: to `CCO[Si](OCC)(OCC)OCC` belongs 1.75%; to `CN(C)Cc1ccccc1O`, -0.901%; to `CC(C)=CCC1=C(O)c2ccccc2C(=O)C1=O`, -4.88%.
Regarding `C=Cc1cccc(C)c1`, the Potency result was “inactive”.
For `CCc1ccc(Br)cc1`, the “activity change, negative = cytotoxicity” value is 0.727%.
Turning to `OC/C=C/CO`, the “activity change, negative = cytotoxicity” value was -4.67%.
`C#C[C@]1(O)CC[C@H]2[C@@H]3[C@H](C)CC4=C(CCC(=O)C4)[C@H]3CC[C@@]21C`: the “activity change, negative = cytotoxicity” value was -0.321% [at 42.5 µM].
The same measure, in the same setting: to `O=S(=O)(O)c1ccccc1/C=C/c1ccc(-c2ccc(/C=C/c3ccccc3S(=O)(=O)O)cc2)cc1` belongs 3.5%; to `CCc1cccc(CC)c1NC(=O)CN(CC(=O)O)CC(=O)O`, 1.66% [at 42.5 µM]; to `CC(C)CCCCCOC(=O)CCS`, -2.26%.
Still for that read-out and setting: the result for `c1cnccn1` reads 4.24%; that for `CC(CCc1ccccc1)NCC(O)c1ccc(O)c(C(N)=O)c1` (stereo unspecified), -0.607%; that for `Cc1ccc(C(=O)O)cc1`, 1.75%.
With `S=C([S-])NCCNC(=S)[S-].S=C([S-])NCCNC(=S)[S-].[Mn+2].[Zn+2]`, the “activity change, negative = cytotoxicity” value was -1.88% [at 42.5 µM].
The same measure, in the same setting: the result for `CCn1c2ccccc2c2cc([N+](=O)[O-])ccc21` reads -1.7%; that for `CC(C(=O)O)c1ccc2c(c1)[nH]c1ccc(Cl)cc12` (stereo unspecified), -0.113% [at 42.5 µM]; that for `NC[C@H]1O[C@H](O[C@H]2[C@H](O[C@@H]3O[C@H](CO)[C@@H](O)[C@H]3O)C(O)[C@H](N)C[C@@H]2N)[C@H](N)[C@@H](O)[C@@H]1O` (stereo partly specified), -0.449% [at 8.39 µM].
Same read-out and setting: to `O=C(Oc1ccccc1)Oc1ccccc1` belongs -2.55%.
The same measure, in the same setting: the result for `CCCNCCC` reads 0.194%.
Consider `CN1CCN2c3ccccc3Cc3ccccc3C2C1` (stereo unspecified), for which the “activity change, negative = cytotoxicity” value was 0.829% [at 42.5 µM].
The same measure, in the same setting: the result for `O=C1CCc2ccc(OCCCCN3CCN(c4cccc(Cl)c4Cl)CC3)cc2N1` reads -13.5% [at 42.5 µM]; that for `O=C1OC2(c3ccc(O)cc3Oc3cc(O)ccc32)c2ccc(N=C=S)cc21`, -0.417%.
Still for that read-out and setting: to `c1ccc(C(O[C@@H]2CCCN(CCc3ccc4c(c3)OCO4)C2)c2ccccc2)cc1` belongs -5.02%.
On the same count and under the same terms, to `ClCCl` belongs -0.241%; to `Cc1cc(C)c(/C=C2\C(=O)Nc3ccccc32)[nH]1`, 0.874% [at 42.5 µM].
With `CCC(CC)C(C)CCOC(C)=O` (stereo unspecified), the “activity change, negative = cytotoxicity” value was 0.673%.
